Source: PubChem BioAssay
Activity calls are given as the source filed them.

Assays:
[1] = test system: Human papillomavirus type 1a protein E7 (residues 44-93); assay: HPV1a E7 fragment binders on microarrays, primary screen, biochemical, small-molecule microarray, residues 44-93, 635 nm fluorescence (AID 1108); conditions: small-molecule microarray binding, fluorescence 635 nm; higher = more signal;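 further: E7 fragment applied at 1 µg/mL in TBST for 1 h at 4 C; score combines spot fluorescence with its signal to noise ratio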
[2] = modulators of HCV replicon luciferase signal, primary screen, HCV replication inhibitor project, Huh7 cells, luciferase reporter (AID 1109); conditions: 48 h, higher = more signal;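 further: huh7 hepatoma cells harbouring a luciferase neomycin HCV replicon reporter; luciferase luminescence as measure of HCV replicon replication; test concentration not given here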
[3] = molecular target: Left-right determination factor 2 (Homo sapiens) (UniProt O00292); assay: LEFTY2 binders on small-molecule microarrays, primary screen, biochemical, small-molecule microarray, 635 nm fluorescence scan (AID 1110); conditions: LEFTY2 binding, higher = more signal
Chain of Left-right determination factor 2 (Homo sapiens) (O00292 whole entry, looked up): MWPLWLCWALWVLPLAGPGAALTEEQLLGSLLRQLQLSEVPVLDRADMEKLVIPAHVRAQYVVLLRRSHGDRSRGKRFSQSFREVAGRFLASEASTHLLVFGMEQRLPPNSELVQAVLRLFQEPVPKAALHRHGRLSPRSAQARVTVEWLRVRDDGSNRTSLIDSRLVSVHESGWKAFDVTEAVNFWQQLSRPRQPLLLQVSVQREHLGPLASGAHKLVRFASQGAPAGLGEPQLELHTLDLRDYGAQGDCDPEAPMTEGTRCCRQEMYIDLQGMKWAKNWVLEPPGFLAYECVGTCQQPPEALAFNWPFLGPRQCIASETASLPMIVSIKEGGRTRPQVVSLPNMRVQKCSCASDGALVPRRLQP

[4] = molecular target: Calmodulin-1 (Homo sapiens) (UniProt P0DP23); assay: CALM1 binders on microarrays, EGTA buffer, profiling panel, biochemical, small-molecule microarray, Cy5-labelled CALM1 (AID 1111); conditions: Cy5-CALM1 binding fluorescence, higher = more signal;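 further: labelled calmodulin applied in Tris saline Tween buffer holding calcium plus EGTA and DTT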
[5] = molecular target: Calmodulin-1 (Homo sapiens) (UniProt P0DP23); assay: calcium-bound CALM1 binders on microarrays, profiling panel, artefact control for SMM control-protein annotation, biochemical, small-molecule microarray, Cy5-labelled CALM1, plus calcium (AID 1112); conditions: Cy5-CALM1 binding fluorescence, higher = more signal;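 further: score merges spot fluorescence with signal to noise from triplicate slides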
[6] = small-molecule microarray binders of probe aWnt5a, primary screen, biochemical, biotinylated probe, 635/667 nm fluorescence (AID 1113); conditions: higher = more signal;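 further: score merges 667 nm fluorescence intensity with signal-to-noise per printed feature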
[7] = small-molecule microarray binders of probe aShh, primary screen, biochemical, biotinylated probe, 635/667 nm fluorescence (AID 1114); conditions: higher = more signal;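 further: probe is biotin-labelled aShh protein from a stem cell growth factor screen; measures binding of labelled protein to compounds printed on the slide; score merges feature fluorescence at 667 nm with signal-to-noise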
[8] = small-molecule microarray binders of probe aNog, primary screen, biochemical, biotinylated probe, 635/667 nm fluorescence (AID 1115); conditions: higher = more signal;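 further: probe is biotinylated aNog protein used at 0.15 µg/mL for 1 h at 4 C; z-score combines 667 nm fluorescence of each spot with its signal to noise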
[9] = molecular target: Torsin-1A-interacting protein 1 (Homo sapiens) (UniProt Q5JTV8); assay: LAP1 binders from COS7 cell lysate, primary screen, small-molecule microarray, 635/667 nm fluorescence (AID 1116); conditions: COS7-hLAP1 lysate binding, 635 nm fluorescence, higher = more signal
Chain of Torsin-1A-interacting protein 1 (Homo sapiens) (Q5JTV8 whole entry, looked up): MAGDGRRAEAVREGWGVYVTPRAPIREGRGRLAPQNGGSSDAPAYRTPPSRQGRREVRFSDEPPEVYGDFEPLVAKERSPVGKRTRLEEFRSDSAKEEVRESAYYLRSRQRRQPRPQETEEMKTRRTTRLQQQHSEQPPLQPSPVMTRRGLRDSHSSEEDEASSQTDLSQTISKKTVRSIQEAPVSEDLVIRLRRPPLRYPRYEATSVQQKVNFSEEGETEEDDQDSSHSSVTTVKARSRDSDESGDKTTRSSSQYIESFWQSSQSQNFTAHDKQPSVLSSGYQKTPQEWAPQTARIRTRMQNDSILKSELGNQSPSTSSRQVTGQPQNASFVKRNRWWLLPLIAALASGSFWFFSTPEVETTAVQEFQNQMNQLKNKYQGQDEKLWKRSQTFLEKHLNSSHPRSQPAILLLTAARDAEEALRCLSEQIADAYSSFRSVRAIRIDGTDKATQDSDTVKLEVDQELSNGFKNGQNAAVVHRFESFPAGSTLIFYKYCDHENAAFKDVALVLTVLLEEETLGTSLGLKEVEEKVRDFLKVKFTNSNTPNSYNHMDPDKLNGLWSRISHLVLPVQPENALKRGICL

[10] = molecular target: Alpha-bungarotoxin (Bungarus multicinctus) (UniProt P60615); assay: alpha-bungarotoxin binders on microarray, profiling panel, artefact control for SMM control protein annotation, biochemical, small-molecule microarray, Alexa647 label, 635/667 nm fluorescence (AID 1117); conditions: alpha-BTX-A647 binding fluorescence, higher = more signal
Chain of Alpha-bungarotoxin (Bungarus multicinctus) (P60615 whole entry, looked up): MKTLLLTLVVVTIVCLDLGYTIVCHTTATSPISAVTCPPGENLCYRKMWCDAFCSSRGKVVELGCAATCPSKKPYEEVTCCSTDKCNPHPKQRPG

[11] = molecular target: Albumin (Bos taurus) (UniProt P02769); assay: bovine serum albumin binders on microarray, profiling panel, artefact control for SMM control protein annotation, biochemical, small-molecule microarray, Alexa647 label, 635/667 nm fluorescence (AID 1118); conditions: BSA-A647 binding, fluorescence 635 nm, higher = more signal;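 further: score merges 667 nm emission intensity and signal-to-noise per printed compound spot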
Chain of Albumin (Bos taurus) (P02769 whole entry, looked up): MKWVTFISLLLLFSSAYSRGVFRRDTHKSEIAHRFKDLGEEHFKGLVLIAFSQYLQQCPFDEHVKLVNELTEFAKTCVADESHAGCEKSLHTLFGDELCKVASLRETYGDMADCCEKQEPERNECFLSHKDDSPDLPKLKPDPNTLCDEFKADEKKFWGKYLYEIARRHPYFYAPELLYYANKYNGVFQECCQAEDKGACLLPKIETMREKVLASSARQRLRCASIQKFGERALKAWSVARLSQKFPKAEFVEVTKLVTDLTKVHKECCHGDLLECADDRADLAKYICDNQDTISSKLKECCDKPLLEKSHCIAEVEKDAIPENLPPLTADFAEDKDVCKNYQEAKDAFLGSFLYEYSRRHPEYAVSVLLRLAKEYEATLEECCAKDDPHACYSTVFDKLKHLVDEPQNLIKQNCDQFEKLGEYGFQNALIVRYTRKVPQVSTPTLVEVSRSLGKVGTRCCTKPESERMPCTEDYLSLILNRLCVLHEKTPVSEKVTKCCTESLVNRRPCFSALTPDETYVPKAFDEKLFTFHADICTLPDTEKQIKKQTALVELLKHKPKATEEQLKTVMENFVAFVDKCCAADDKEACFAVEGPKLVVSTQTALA

[12] = small-molecule microarray binders of probe aXIP, primary screen, biochemical, NeuroSMM set, 635/667 nm fluorescence (AID 1119); conditions: higher = more signal, called active from +8 up or from −8 down;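 further: probe is the protein aXip251-270 applied at 1 µg/mL to compound-printed slides; binding of probe to printed compounds measured as 667 nm fluorescence plus signal to noise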
[13] = small-molecule binders of probe aNOTCH3, primary screen, biochemical, small-molecule microarray, 635/667 nm fluorescence (AID 1120); conditions: higher = more signal;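 further: probe is a biotin-tagged antibody raised against NOTCH3 rather than NOTCH3 protein; score merges spot fluorescence near 667 nm with spot signal to noise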
[14] = small-molecule binders of probe aNOTCH2, primary screen, biochemical, small-molecule microarray, 635/667 nm fluorescence (AID 1121); conditions: higher = more signal;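 further: score merges feature fluorescence read at 667 nm with its signal to noise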
[15] = molecular target: Carbonic anhydrase 2 (Homo sapiens) (UniProt P00918); assay: CAII small-molecule binders, profiling panel, biochemical, small-molecule microarray, Alexa647-labelled CAII (AID 1122); conditions: CAII-A647 binding fluorescence, higher = more signal
[16] = COS7 lysate on small-molecule microarray, probe aHis, 635 nm (AID 1123); conditions: COS7 cell lysate, fluorescence, higher = more signal;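 further: z-score combines 667nm fluorescence intensity with signal-to-noise per printed compound spot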
[17] = compound binding in COS7 lysate, probe aLAP1, primary screen, cell lysate, small-molecule microarray (AID 1124); conditions: probe aLAP1, fluorescence, higher = more signal;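 further: lysate comes from COS7 cells expressing LAP1 and is applied at 0.3 µg/mL; score merges spot fluorescence near 667 nm with signal-to-noise over triplicate slides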
[18] = test system: Sam68 (KHDRBS1); assay: Sam68 small-molecule binders, primary screen, biochemical, small-molecule microarray, 635 nm fluorescence (AID 1125); conditions: small-molecule microarray binding, higher = more signal;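 further: score merges 667 nm channel intensity with signal to noise over triplicate slides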
[19] = test system: Chordin-like protein 2 (CHRDL2); assay: CHRDL2 small-molecule binders, primary screen, biochemical, small-molecule microarray, 635 nm fluorescence (AID 1126); conditions: small-molecule microarray binding, fluorescence 635 nm; higher = more signal;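 further: printed compound slides probed with Chrdl2 protein at 4 µg/mL for 1 h at 4 C; score merges 667 nm emission intensity with signal to noise over three replicate slides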
[20] = molecular target: Concanavalin-A (Canavalia ensiformis) (UniProt P02866); assay: ConA small-molecule binders, primary screen, artefact control for SMM control protein annotation, biochemical, small-molecule microarray, Alexa647 label, 635 nm (AID 1127); conditions: ConA-A647 binding fluorescence, higher = more signal;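 further: z combines 667 nm emission intensity with signal-to-noise across three replicate slides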
Chain of Concanavalin-A (Canavalia ensiformis) (P02866 whole entry, looked up): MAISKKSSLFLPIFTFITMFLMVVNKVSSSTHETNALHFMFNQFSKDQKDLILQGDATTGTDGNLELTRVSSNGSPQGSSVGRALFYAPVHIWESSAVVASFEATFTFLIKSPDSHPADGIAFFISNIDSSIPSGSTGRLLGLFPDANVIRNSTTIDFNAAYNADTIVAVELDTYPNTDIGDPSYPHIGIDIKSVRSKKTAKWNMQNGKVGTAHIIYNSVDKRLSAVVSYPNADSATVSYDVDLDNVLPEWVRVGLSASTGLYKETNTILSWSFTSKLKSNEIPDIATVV

Row | Compound | composite z-score [1] | z-score [2] | composite z-score [3] | composite z-score [4] | composite z-score [5] | composite z-score [6] | composite z-score [7] | composite z-score [8] | composite z-score [9] | composite z-score [10] | composite z-score [11] | composite Z-score [12] | composite z-score [13] | composite z-score [14] | composite z-score [15] | composite z-score [16] | composite z-score [17] | composite z-score [18] | composite z-score [19] | composite z-score [20]
1 | Cc1ccc(S[C@]2(C(=O)O)CC(=O)N(Cc3ccccc3)[C@@H]2c2ccc(CO)cc2)cc1 | -0.323 | 0.764 | -1.29 | 0.321 | 0.965 | -0.172 | 0.046 | -0.0563 | -0.257 | -0.198 | -0.0554 | 1.28 (inactive) | -0.0328 | -0.154 | 0.724 | 1.02 | 0.623 | 0.401 | -0.852 | -0.467
2 | C=C(CCCC)/C(=C/C[C@@H](OC(=O)c1ccncc1)c1ccc(CO)o1)c1cnc2ccccc2c1 | -0.41 | -1.13 | 1.48 | 1.38 | -0.0149 | 0.0973 | 0.213 | 0.889 | 2.1 | 2.29 | 0.667 | 1.04 (inactive) | 0.382 | 0.0626 | 0.956 | 2.33 | 0.405 | 1.31 | 1.45 | 1.18
3 | COCCCNC(=O)[C@@]1(c2ccc([N+](=O)[O-])cc2)CC(=O)N(C2CCCCC2)[C@@H]1c1ccc(CO)cc1 | 0.361 | -0.558 | -0.256 | -0.702 | -0.762 | -0.418 | -0.8 | -0.811 | -0.218 | -0.374 | 0.502 | -0.0867 (inactive) | -0.391 | -0.272 | 0.672 | 2.28 | 1.63 | 0.0163 | -0.264 | -0.194
4 | CO[C@H]1COC(=O)[C@@H](OCc2ccccc2)C=C[C@H](C)[C@@H](OC)COC(=O)[C@H](OCc2ccccc2)C=C[C@@H]1C | -1.23 | 0.512 | 0.348 | -2.13 | -1.26 | -0.147 | -0.138 | -0.397 | -0.144 | -0.155 | -0.695 | -0.738 (inactive) | -0.0682 | -0.179 | -0.516 | -0.838 | -0.885 | -0.693 | -0.51 | -0.218
5 | CO[C@H]1O[C@H](CO)[C@@H](OC(=O)Nc2ccc3c(c2)OCO3)[C@H](OC(=O)Nc2ccccc2)[C@@H]1OC(=O)Nc1ccccc1 | 1.45 | -1.69 | -0.0553 | 1.01 | -0.677 | 0.129 | 0.0796 | 0.953 | 0.949 | 0.902 | 0.792 | 0.0474 (inactive) | -0.004 | -0.0952 | 0.743 | 3 | 0.982 | 1.29 | -0.0509 | 1.09
